The results in this text go back to PubChem BioAssay (NCI).

This is part of a sample that, as a whole, favours compounds with a hit. Of some 79,000 tested, about 15% had one in any assay. A number with no mark means an inactive call. The source made the active and inactive calls. Rule as the data show it: active = growth inhibition above about 70%; inactive = the rest.

Test [1] in a line: NCI Yeast Anticancer Drug Screen. Data for the rad50 strain (AID 155).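 Also: 0% = growth of vehicle-only cultures of the same strain.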 To be noted: S. cerevisiae rad50 strain growth inhibition, active compounds read high. The gist of the method: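 Compounds were tested on a yeast strain with an engineered DNA damage repair alteration; the reported value is growth inhibition normalised to vehicle treatment.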
The nature of test [2]: NCI Yeast Anticancer Drug Screen. Data for the mec2-1 strain (AID 157). To be noted: S. cerevisiae mec2-1 strain, active compounds read high. In a few lines:
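Readout is yeast growth inhibition, normalised to vehicle-treated controls, in the mec2-1 strain exposed to compound.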

Test [3] is described as follows: NCI Yeast Anticancer Drug Screen. Data for the sgs1 mgt1 strain (AID 161).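 Also: 0% = growth of cultures given vehicle only.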 To be noted: S. cerevisiae sgs1 mgt1 strain, active compounds read high. In a few lines:
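Yeast cells carrying a defined DNA-repair defect were exposed to test compounds. Growth inhibition was measured relative to vehicle-treated controls.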

The nature of test [4]: NCI Yeast Anticancer Drug Screen. Data for the cln2 rad14 strain (AID 165).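 Also: 0% = growth equal to vehicle treated cultures.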 To be noted: S. cerevisiae cln2 rad14 strain, active compounds read high. The gist of the method: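 Relative to vehicle controls, growth inhibition of compound-treated cln2 rad14 yeast was recorded.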
Test [5] in a line: NCI Yeast Anticancer Drug Screen. Data for the bub3 strain (AID 167). To be noted: S. cerevisiae bub3 mutant strain, active compounds read high. In a few lines:
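Growth of a checkpoint-deficient yeast mutant is measured after compound exposure. Values represent inhibition relative to vehicle.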

Test [6] can be described thus: NCI Yeast Anticancer Drug Screen. Data for the mlh1 rad18 strain (AID 175). To be noted: S. cerevisiae mlh1 rad18 strain growth inhibition, active compounds read high. In a few lines:
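Test agents were incubated with a yeast strain of defined genotype (DNA damage repair defect). Inhibition of growth was derived by comparison with vehicle-exposed cultures.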

[7] abbreviates: at 5.0 µM (retest, dose inferred, filed as 0.5).
[8] abbreviates: at 50.0 µM (retest, dose inferred, filed as 5.0).

Consider `COc1ccc2c(c1)c(CC(=O)O)c(C)n2C(=O)c1ccc(Cl)cc1`, for which the growth inhibition was -1% in test [1] (setting [7]); 37% in test [1] (setting [8]); 82.2% (active) in test [1] (at 50.0 µM); 1% in test [2] (setting [7]); 57% in test [2] (setting [8]); 48.2% in test [2] (at 50.0 µM). Also, the growth inhibition in test [3] (setting [7]) is 2%; in test [3] (setting [8]), 54%; in test [3] (at 50.0 µM), 88.7% (active); in test [4] (setting [7]), 1%; in test [4] (setting [8]), 32%; in test [4] (at 50.0 µM), 80.7% (active). For the same compound, the growth inhibition was 1% in test [5] (setting [7]); 30% in test [5] (setting [8]); 51.1% in test [5] (at 50.0 µM); -1% in test [6] (setting [7]); 39% in test [6] (setting [8]); 72% (active) in test [6] (at 50.0 µM).
With `CCc1cnc2ccccc2c1/C=C/c1ccc(N(C)C)cc1`, the growth inhibition is -13% in test [1] (setting [7]); 96% (active) in test [1] (setting [8]); 98.4% (active) in test [1] (at 50.0 µM); 9% in test [2] (setting [7]); 96% (active) in test [2] (setting [8]); 97.3% (active) in test [2] (at 50.0 µM). Also, the growth inhibition was 4% in test [3] (setting [7]); 96% (active) in test [3] (setting [8]); 92.3% (active) in test [3] (at 50.0 µM); -36% in test [4] (setting [7]); 94% (active) in test [4] (setting [8]); 93.1% (active) in test [4] (at 50.0 µM). In addition, the growth inhibition in test [5] (setting [7]) is 21%; in test [5] (setting [8]), 97% (active); in test [5] (at 50.0 µM), 96.8% (active); in test [6] (setting [7]), -8%; in test [6] (setting [8]) it was 94% (active); in test [6] (at 50.0 µM) it was 94.7% (active).
Consider `N#CC1c2ccccc2C=CN1C(=O)CCCl` (stereo not given), for which the growth inhibition in test [1] (setting [7]) was 7%; in test [1] (setting [8]), 41%; in test [1] (at 50.0 µM), 6.05%; in test [2] (setting [7]), 2%; in test [2] (setting [8]) it was 36%; in test [2] (at 50.0 µM), 34.2%. For the same compound, the growth inhibition was 11% in test [3] (setting [7]); 34% in test [3] (setting [8]); 53.5% in test [3] (at 50.0 µM); 8% in test [4] (setting [7]); 42% in test [4] (setting [8]); 17.1% in test [4] (at 50.0 µM). Moreover, the growth inhibition in test [5] (setting [7]) was 15%; in test [5] (setting [8]), 74% (active); in test [5] (at 50.0 µM), 74.3% (active); in test [6] (setting [7]), -11%; in test [6] (setting [8]), 38%; in test [6] (at 50.0 µM), 29.1%.
As to `O=[N+]([O-])c1ccc(C(Br)c2ccc([N+](=O)[O-])cc2)cc1`, the growth inhibition is 42% in test [1] (setting [7]); 97% (active) in test [1] (setting [8]); 99.8% (active) in test [1] (at 50.0 µM); 29% in test [2] (setting [7]); 100% (active) in test [2] (setting [8]); 99.8% (active) in test [2] (at 50.0 µM). For the same compound, the growth inhibition in test [3] (setting [7]) is 65%; in test [3] (setting [8]) it was 100% (active); in test [3] (at 50.0 µM), 99.8% (active); in test [4] (setting [7]), 22%; in test [4] (setting [8]), 99% (active); in test [4] (at 50.0 µM), 99.7% (active). The growth inhibition in test [5] (setting [7]) was 15%; in test [5] (setting [8]) it was 100% (active); in test [5] (at 50.0 µM) it was 99.7% (active); in test [6] (setting [7]) it was 54%; in test [6] (setting [8]) it was 99% (active); in test [6] (at 50.0 µM), 99.7% (active).
As for `CCCCC(CCc1ccc([N+](=O)[O-])cc1)(C(C)=O)C(=O)OCC` (stereo not given), the growth inhibition is 1% in test [1] (setting [7]); -41% in test [1] (setting [8]); 59.7% in test [1] (at 50.0 µM); 2% in test [2] (setting [7]); -10% in test [2] (setting [8]); 13.1% in test [2] (at 50.0 µM). Moreover, the growth inhibition in test [3] (setting [7]) is -2%; in test [3] (setting [8]) it was 24%; in test [3] (at 50.0 µM), 47%; in test [4] (setting [7]), -4%; in test [4] (setting [8]), -14%; in test [4] (at 50.0 µM), 4.75%. Besides, the growth inhibition in test [5] (setting [7]) is 11%; in test [5] (setting [8]) it was 45%; in test [5] (at 50.0 µM), 83.2% (active); in test [6] (setting [7]), -10%; in test [6] (setting [8]) it was -50%; in test [6] (at 50.0 µM), 62%.
In the case of `CCN1CCCC(Nc2cc(C)nc(/N=C(/N)Nc3ccc(Cl)c(Cl)c3)n2)C1` (stereo not given), the growth inhibition in test [1] (setting [7]) was 48%; in test [1] (setting [8]), 96% (active); in test [1] (at 50.0 µM), 90% (active); in test [2] (setting [7]), 32%; in test [2] (setting [8]), 98% (active); in test [2] (at 50.0 µM) it was 92% (active). Further, the growth inhibition was 48% in test [3] (setting [7]); 97% (active) in test [3] (setting [8]); 86.7% (active) in test [3] (at 50.0 µM); 55% in test [4] (setting [7]); 86% (active) in test [4] (setting [8]); 82.7% (active) in test [4] (at 50.0 µM). Besides, the growth inhibition was 29% in test [5] (setting [7]); 96% (active) in test [5] (setting [8]); 83.6% (active) in test [5] (at 50.0 µM); 57% in test [6] (setting [7]); 97% (active) in test [6] (setting [8]); 83.2% (active) in test [6] (at 50.0 µM).
For `Oc1ccc(Br)cc1Sc1cc(Br)ccc1O`, the growth inhibition is 6% in test [1] (setting [7]); 99% (active) in test [1] (setting [8]); 87.9% (active) in test [1] (at 50.0 µM); 28% in test [2] (setting [7]); 99% (active) in test [2] (setting [8]); 99.7% (active) in test [2] (at 50.0 µM). The growth inhibition in test [3] (setting [7]) was 26%; in test [3] (setting [8]) it was 100% (active); in test [3] (at 50.0 µM) it was 99.7% (active); in test [4] (setting [7]), 14%; in test [4] (setting [8]) it was 98% (active); in test [4] (at 50.0 µM) it was 99.4% (active). Also, the growth inhibition in test [5] (setting [7]) is 16%; in test [5] (setting [8]), 99% (active); in test [5] (at 50.0 µM), 99.2% (active); in test [6] (setting [7]) it was 53%; in test [6] (setting [8]) it was 99% (active); in test [6] (at 50.0 µM), 99.5% (active).
In the case of `Nc1nc2ncc(CNc3ccc(C(=O)NC(CCC(=O)NC(CCC(=O)NC(CCC(=O)NC(CCC(=O)NC(CCC(=O)O)C(=O)O)C(=O)O)C(=O)O)C(=O)O)C(=O)O)cc3)nc2c(=O)[nH]1` (stereo not given), the growth inhibition in test [1] (setting [7]) is -19%; in test [1] (setting [8]), -9%; in test [1] (at 50.0 µM), 25.2%; in test [2] (setting [7]), 0%; in test [2] (setting [8]) it was -6%; in test [2] (at 50.0 µM) it was 18.3%. The growth inhibition was 0% in test [3] (setting [7]); -12% in test [3] (setting [8]); 24.6% in test [3] (at 50.0 µM); 12% in test [4] (setting [7]); 1% in test [4] (setting [8]); 47% in test [4] (at 50.0 µM). Moreover, the growth inhibition in test [5] (setting [7]) was -5%; in test [5] (setting [8]), -2%; in test [5] (at 50.0 µM) it was -19.5%; in test [6] (setting [7]), 10%; in test [6] (setting [8]) it was 20%; in test [6] (at 50.0 µM) it was 8.35%.
On to `O=C(CCl)N1c2ccccc2Sc2c1ccc1ccccc21`, for which the growth inhibition was 25% in test [1] (setting [7]); 90% (active) in test [1] (setting [8]); 82.7% (active) in test [1] (at 50.0 µM); 39% in test [2] (setting [7]); 90% (active) in test [2] (setting [8]); 63.9% in test [2] (at 50.0 µM). For the same compound, the growth inhibition in test [3] (setting [7]) was 47%; in test [3] (setting [8]), 94% (active); in test [3] (at 50.0 µM), 90.6% (active); in test [4] (setting [7]), 20%; in test [4] (setting [8]), 69%; in test [4] (at 50.0 µM), 19.8%. In addition, the growth inhibition in test [5] (setting [7]) is 56%; in test [5] (setting [8]) it was 91% (active); in test [5] (at 50.0 µM), 72.2% (active); in test [6] (setting [7]) it was 46%; in test [6] (setting [8]) it was 90% (active); in test [6] (at 50.0 µM), 83.4% (active).
Turning to `CCCCCCCCCCCC[S+](C)CC(=O)[O-]` (stereo not given), the growth inhibition in test [1] (setting [7]) is 20%; in test [1] (setting [8]), 74% (active); in test [1] (at 50.0 µM), 23.2%; in test [2] (setting [7]), 5%; in test [2] (setting [8]) it was 70% (active); in test [2] (at 50.0 µM) it was 48.8%. For the same compound, the growth inhibition was -2% in test [3] (setting [7]); 78% (active) in test [3] (setting [8]); 39.5% in test [3] (at 50.0 µM); 11% in test [4] (setting [7]); 64% in test [4] (setting [8]); 72% (active) in test [4] (at 50.0 µM). The growth inhibition in test [5] (setting [7]) is 19%; in test [5] (setting [8]), 89% (active); in test [5] (at 50.0 µM) it was 27.9%; in test [6] (setting [7]), 10%; in test [6] (setting [8]), 41%; in test [6] (at 50.0 µM), 72.8% (active).
